Measurements as given in the supplement of paper PMC10849652.
About 8,800 targets were measured; listed, in parts, are those with a hit and a random draw of the rest. About 0.5% of all pairs of compound and target were hits. A number with no mark means an inactive call.

Each target was assayed with NCC(=O)Nc1ccc(-n2nc(C(F)(F)F)cc2-c2ccc3c(ccc4ccccc43)c2)cc1 (assay: log2 fold change, soluble protein after heating vs DMSO (PISA); higher = thermal stabilisation; K562 lysate, 10 uM; active = over 0.2 and 3.5 SD of the protein, either way, in both replicates (recomputed)).
Procedure, shortened: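 K562 pellets were dounce-homogenised in PBS pH 7.4 with 1 mM MgCl2, and the crude extract at 1 mg/mL protein was treated with 10 μM compound for 30 min. Aliquots were heated for 3 min across 48°C-58°C, pooled, and brought to 0.5% NP-40 at 4°C; soluble protein was the supernatant after 21,000xg for 90 min. Soluble protein was quantified by TMTpro 16plex LC-MS/MS with channel sums equalised, and reported as log2 fold change in thermal stability against DMSO controls, with values from duplicates.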

UniProt Q5D0E6, sequence (Q5D0E6 whole entry, looked up): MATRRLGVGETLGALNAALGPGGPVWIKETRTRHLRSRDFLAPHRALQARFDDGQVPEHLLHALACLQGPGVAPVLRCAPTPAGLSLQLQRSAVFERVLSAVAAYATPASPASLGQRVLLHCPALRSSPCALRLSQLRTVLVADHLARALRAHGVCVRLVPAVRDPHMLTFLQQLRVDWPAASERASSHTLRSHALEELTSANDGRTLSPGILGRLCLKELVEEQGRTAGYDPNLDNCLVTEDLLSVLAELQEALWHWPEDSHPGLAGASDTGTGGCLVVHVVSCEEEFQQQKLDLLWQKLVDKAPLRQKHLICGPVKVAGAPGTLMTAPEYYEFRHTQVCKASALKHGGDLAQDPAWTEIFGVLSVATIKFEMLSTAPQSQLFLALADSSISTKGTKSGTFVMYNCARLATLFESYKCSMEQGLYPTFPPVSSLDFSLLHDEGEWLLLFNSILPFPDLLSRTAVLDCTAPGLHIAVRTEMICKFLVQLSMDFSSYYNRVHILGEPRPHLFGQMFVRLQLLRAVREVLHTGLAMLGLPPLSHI
UniProt O75122, sequence (O75122 whole entry, looked up): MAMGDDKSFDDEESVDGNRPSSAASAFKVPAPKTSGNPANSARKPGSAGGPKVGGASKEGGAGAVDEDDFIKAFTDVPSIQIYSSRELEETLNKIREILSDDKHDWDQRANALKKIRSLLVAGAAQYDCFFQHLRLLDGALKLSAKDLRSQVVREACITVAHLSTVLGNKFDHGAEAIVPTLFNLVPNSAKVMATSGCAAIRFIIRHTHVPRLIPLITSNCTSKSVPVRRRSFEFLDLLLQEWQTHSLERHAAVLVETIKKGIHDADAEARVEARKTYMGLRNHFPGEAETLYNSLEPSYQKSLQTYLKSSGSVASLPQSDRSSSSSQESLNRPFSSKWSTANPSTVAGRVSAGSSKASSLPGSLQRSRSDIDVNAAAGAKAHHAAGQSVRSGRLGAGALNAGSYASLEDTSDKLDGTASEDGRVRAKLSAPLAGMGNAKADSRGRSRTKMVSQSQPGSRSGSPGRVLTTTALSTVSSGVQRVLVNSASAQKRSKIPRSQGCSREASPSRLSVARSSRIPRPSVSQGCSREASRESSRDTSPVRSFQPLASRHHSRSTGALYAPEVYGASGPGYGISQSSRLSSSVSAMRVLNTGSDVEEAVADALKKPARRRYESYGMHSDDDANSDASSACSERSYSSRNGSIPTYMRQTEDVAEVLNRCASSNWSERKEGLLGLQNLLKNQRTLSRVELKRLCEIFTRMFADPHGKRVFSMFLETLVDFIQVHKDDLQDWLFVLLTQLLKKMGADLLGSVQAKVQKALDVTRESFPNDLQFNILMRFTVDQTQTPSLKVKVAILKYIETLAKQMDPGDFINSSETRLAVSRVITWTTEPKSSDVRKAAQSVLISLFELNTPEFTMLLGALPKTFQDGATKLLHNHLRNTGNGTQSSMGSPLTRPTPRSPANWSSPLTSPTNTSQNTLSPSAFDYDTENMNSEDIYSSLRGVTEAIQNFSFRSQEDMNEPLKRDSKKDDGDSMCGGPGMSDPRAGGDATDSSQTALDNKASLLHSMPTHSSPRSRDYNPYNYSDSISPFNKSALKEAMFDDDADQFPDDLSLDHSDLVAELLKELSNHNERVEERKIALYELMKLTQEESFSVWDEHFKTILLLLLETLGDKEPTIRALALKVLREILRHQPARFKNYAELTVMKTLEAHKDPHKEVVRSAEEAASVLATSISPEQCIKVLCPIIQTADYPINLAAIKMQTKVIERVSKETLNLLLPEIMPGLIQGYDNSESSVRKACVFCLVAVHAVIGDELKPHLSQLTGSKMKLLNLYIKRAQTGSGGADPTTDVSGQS
UniProt P68400, sequence (P68400 whole entry, looked up): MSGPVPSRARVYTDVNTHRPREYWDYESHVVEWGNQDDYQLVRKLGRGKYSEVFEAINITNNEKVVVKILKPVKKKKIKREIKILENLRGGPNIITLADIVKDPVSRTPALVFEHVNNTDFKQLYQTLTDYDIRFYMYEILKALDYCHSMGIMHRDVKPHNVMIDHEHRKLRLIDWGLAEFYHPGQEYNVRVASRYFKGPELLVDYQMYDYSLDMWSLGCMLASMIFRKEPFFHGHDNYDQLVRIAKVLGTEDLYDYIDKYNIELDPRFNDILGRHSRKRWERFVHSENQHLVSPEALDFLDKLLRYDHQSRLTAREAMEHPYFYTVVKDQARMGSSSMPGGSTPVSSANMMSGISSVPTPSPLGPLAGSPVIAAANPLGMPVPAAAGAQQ
UniProt Q96SQ9, sequence (Q96SQ9 whole entry, looked up): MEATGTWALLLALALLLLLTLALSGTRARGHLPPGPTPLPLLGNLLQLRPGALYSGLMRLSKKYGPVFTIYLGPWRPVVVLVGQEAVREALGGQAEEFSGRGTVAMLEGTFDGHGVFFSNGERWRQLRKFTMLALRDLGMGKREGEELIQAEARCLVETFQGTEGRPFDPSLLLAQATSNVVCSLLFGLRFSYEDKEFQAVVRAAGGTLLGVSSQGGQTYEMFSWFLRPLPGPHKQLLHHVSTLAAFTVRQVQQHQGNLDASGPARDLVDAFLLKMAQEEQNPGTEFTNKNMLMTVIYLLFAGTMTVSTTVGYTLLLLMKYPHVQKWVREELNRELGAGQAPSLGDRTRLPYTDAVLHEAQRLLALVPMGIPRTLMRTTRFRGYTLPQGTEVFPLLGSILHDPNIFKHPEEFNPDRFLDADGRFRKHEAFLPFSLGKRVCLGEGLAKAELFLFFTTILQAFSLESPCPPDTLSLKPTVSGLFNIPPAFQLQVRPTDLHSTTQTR
UniProt G9CGD6, sequence (G9CGD6 whole entry, looked up): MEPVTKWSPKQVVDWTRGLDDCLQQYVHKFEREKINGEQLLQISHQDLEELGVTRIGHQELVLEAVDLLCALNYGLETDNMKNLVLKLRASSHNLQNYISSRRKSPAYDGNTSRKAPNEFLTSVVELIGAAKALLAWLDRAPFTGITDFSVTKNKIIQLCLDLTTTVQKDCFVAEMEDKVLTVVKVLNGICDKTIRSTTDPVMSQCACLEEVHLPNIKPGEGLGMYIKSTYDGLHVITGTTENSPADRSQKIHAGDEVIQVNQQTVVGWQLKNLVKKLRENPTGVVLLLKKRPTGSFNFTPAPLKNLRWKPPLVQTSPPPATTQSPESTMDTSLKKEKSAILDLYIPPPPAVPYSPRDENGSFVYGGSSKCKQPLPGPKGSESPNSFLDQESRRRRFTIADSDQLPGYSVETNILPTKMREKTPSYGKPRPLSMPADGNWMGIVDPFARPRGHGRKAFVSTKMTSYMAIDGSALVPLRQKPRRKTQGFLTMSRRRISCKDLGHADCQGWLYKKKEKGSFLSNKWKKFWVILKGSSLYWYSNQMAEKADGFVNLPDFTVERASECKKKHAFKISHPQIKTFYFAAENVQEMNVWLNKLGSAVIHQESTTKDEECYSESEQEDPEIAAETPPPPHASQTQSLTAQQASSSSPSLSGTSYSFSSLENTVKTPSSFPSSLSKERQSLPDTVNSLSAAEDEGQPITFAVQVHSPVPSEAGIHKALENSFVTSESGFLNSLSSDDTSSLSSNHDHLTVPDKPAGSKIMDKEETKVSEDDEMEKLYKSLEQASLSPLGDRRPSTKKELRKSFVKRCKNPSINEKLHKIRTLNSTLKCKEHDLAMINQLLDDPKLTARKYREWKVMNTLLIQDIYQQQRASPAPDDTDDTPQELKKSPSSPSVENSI
UniProt P51790, sequence (P51790 whole entry, looked up): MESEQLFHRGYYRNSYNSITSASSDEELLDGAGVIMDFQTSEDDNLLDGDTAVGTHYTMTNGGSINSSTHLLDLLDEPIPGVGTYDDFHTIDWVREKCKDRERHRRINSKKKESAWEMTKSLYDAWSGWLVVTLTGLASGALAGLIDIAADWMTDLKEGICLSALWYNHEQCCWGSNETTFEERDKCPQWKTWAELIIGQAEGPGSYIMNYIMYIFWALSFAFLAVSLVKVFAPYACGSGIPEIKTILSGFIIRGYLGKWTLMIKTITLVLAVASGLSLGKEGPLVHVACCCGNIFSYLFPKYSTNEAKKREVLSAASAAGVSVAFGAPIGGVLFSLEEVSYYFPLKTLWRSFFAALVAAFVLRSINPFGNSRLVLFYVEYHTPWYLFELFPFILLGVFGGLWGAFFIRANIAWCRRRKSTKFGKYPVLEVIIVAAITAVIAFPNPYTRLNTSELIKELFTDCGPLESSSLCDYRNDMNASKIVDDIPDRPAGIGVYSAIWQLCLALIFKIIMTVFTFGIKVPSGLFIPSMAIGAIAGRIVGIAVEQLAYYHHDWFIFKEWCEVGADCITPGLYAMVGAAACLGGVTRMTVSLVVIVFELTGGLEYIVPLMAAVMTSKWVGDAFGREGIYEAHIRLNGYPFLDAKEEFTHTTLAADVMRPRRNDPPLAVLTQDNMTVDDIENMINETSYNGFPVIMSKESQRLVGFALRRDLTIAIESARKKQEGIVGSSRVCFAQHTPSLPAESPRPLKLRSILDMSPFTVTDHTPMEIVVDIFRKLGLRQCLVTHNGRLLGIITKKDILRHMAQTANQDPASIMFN
UniProt Q9BW66, sequence (Q9BW66 whole entry, looked up): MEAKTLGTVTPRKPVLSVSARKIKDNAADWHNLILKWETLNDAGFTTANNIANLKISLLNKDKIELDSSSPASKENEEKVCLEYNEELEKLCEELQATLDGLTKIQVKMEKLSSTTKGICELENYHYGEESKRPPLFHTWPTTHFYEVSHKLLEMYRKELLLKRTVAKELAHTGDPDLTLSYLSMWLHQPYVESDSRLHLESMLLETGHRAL
UniProt Q9BSY9, sequence (Q9BSY9 whole entry, looked up): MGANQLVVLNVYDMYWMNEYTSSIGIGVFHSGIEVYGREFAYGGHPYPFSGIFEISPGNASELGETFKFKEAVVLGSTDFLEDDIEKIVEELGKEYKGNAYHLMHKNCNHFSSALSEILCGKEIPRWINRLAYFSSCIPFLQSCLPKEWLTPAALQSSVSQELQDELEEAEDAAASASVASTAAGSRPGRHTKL
UniProt Q14019, sequence (Q14019 whole entry, looked up): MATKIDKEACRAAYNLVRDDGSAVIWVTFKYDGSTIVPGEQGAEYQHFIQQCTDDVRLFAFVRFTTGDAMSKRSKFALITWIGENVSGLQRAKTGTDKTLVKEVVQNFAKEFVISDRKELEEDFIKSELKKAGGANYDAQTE

Q: Which log2 fold change does the source give for CNST (UniProt Q6PJW8) here?
A: 0.051

Q: With DESI2 (UniProt Q9BSY9) as the target, how does the log2 fold change read?
A: 0.155

Q: With COTL1 (UniProt Q14019) as the target, how does the log2 fold change read?
A: -0.03

Q: Which log2 fold change does the source give for CLASP2 (UniProt O75122) here?
A: 0.052

Q: With CYP2S1 isoform 2 (UniProt Q96SQ9) as the target, how does the log2 fold change read?
A: 0.014

Q: For CSNK1D (UniProt P48730), which log2 fold change is on record?
A: 0.002

Q: How did the log2 fold change turn out when CXCL14 (UniProt O95715) was run?
A: 0.24

Q: How did the log2 fold change turn out when CNK3/IPCEF1 isoform 2 (UniProt G9CGD6) was run?
A: -0.02

Q: For DMAC2L (UniProt Q99766), which log2 fold change is on record?
A: -0.023

Q: Which log2 fold change does the source give for DDX20 (UniProt Q9UHI6) here?
A: 0.007

Q: CPLX1 (UniProt O14810) was tested. Which log2 fold change did it give?
A: 0

Q: For DDX4 (UniProt Q9NQI0), which log2 fold change is on record?
A: 0.019

Q: CINP isoform 3 (UniProt Q9BW66) was tested. Which log2 fold change did it give?
A: 0.084

Q: For DALRD3 (UniProt Q5D0E6), which log2 fold change is on record?
A: -0.17

Q: Which log2 fold change does the source give for CSNK2B (UniProt P67870) here?
A: 0.2

Q: DDA1 (UniProt Q9BW61) was tested. Which log2 fold change did it give?
A: -0.024

Q: For CLCN3 isoform 2 (UniProt P51790), which log2 fold change is on record?
A: -0.059

Q: How did the log2 fold change turn out when CSNK2A1 (UniProt P68400) was run?
A: 0.15

Q: For CLIP1 isoform 1 (UniProt P30622), which log2 fold change is on record?
A: -0.008

Q: How did the log2 fold change turn out when CLIP1, A0A3B3ITA2 was run?
A: 0.136
